# This is part of a sample that, as a whole, favours compounds with a hit. Of some 83,000 tested, about 20% had one in any assay.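 Compound tested at a single concentration for 48 hours in 96-well plates; a percent growth value below 10 was scored as active.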 Values without a mark were called inactive. Active and inactive are the calls of the source.
# Tests used:
# Test in all cases: NCI-60 one-dose screen, 48 h (100 = growth as untreated, 0 = no growth, -100 = all killed)
# [1] = test system: NCI-H522 lung; details: 10 µM unless noted
# [2] = test system: COLO 205 colon; details: 10 µM
# [3] = test system: K-562 leukemia; details: 10 µM unless noted
# [4] = test system: MALME-3M melanoma; details: 10 µM unless noted
# [5] = test system: SNB-19 CNS; details: 10 µM unless noted
# [6] = test system: U251 CNS; details: 10 µM unless noted
# [7] = test system: TK-10 renal; details: 10 µM unless noted
# [8] = test system: CCRF-CEM leukemia; details: 10 µM unless noted
# [9] = test system: SR leukemia; details: 10 µM
# [10] = test system: OVCAR-4 ovarian; details: 10 µM unless noted
# [11] = test system: SK-OV-3 ovarian; details: 10 µM unless noted
# [12] = test system: OVCAR-3 ovarian; details: 10 µM unless noted
# [13] = test system: T-47D breast; details: 10 µM unless noted
# [14] = test system: BT-549 breast; details: 10 µM
# [15] = test system: MCF7 breast; details: 10 µM unless noted
# [16] = test system: HCC-2998 colon; details: 10 µM unless noted
# [17] = test system: EKVX NSCLC; details: 10 µM unless noted
# [18] = test system: RPMI-8226 leukemia; details: 10 µM unless noted
# [19] = test system: HOP-92 NSCLC; details: 10 µM unless noted
SMILES,growth [1],growth [2],growth [3],growth [4],growth [5],growth [6],growth [7],growth [8],growth [9],growth [10],growth [11],growth [12],growth [13],growth [14],growth [15],growth [16],growth [17],growth [18],growth [19]
O=CC(Br)C(Br)c1ccccc1 (centres undefined),98%,123%,41.2%,82.6%,96%,102%,106%,-1.8% (active),16.1%,104%,109%,33.3%,37.2%,99.7%,44.1%,106%,–,–,–
O=[N+]([O-])c1ccccc1N1CCNCC1,88.6%,104%,91.7%,89%,102%,97.4%,96.2%,112%,88.5%,99.4%,–,101%,-4.84% (active),–,–,100%,104%,118%,–
CC(N)Cc1ccc(O)cc1 (centres undefined),105%,128%,94.8%,98.6%,114%,106%,98.3%,93.9%,55.4%,124%,105%,108%,–,126%,100%,111%,107%,–,–
O=c1cc[nH]c(=O)o1,–,104%,105%,95.2%,108%,102%,84.1%,–,–,104%,102%,107%,96.3%,102%,96.9%,116%,–,93.1%,118%
O=C(O)c1cccc(CCl)c1,–,106%,101%,110%,114%,96.7%,97.5%,–,–,105%,99.7%,–,96.3%,96.6%,98.4%,112%,–,105%,84.3%
C[C@]12CC[C@H]3[C@@H](C[C@@H]4N=C(c5ccc(O)cc5)S[C@@]45C[C@H](O)CC[C@]35C)[C@@H]1CC[C@@H]2O,41.2%,77.7%,13.9%,72.4%,71%,20.1%,89.3%,13.1%,5.95% (active),81.8%,–,–,67.7%,59.3%,42.6%,–,63.6%,-36.9% (active),–
O=C(CC1(O)C(=O)Nc2ccc(F)cc21)c1ccc(C(=O)NCC2CCC3(CC2)OOC2(CCCCC2)OO3)cc1 (centres undefined),–,33.7%,14.9%,-35.8% (active),80.2%,15.3%,–,-32.1% (active),-43.2% (active),65.6%,91.1%,-50.1% (active),–,78%,60.9%,113%,-29.9% (active),12.7%,-65.3% (active)
O=C(CI)Nc1ccc(Br)cc1,-85% (active),-78.2% (active),-41.1% (active),-65% (active),92.1%,-18.8% (active),-81.4% (active),-31.7% (active),-53% (active),27.4%,101%,-78.7% (active),26.7%,–,32.4%,102%,102%,36.6%,–
S=P(N1CCCCCC1)(N1CC1)N1CC1,102%,93.9%,97%,90.3%,101%,106%,98.5%,94.4%,82.6%,117%,93.9%,–,94.5%,102%,94%,93.8%,119%,–,–
C[C@]12CCc3sc(-c4ccc(Cl)cc4)nc3C1=CC[C@@H]1[C@@H]2CC[C@]2(C)C(=O)CC[C@@H]12,–,97.2%,7.44% (active),75%,56.2%,36.7%,–,14.5%,10.9%,74%,79.2%,–,66.2%,60.6%,–,–,72.3%,-17.8% (active),98.6%
CC1(C)N=C(N)N=C(N)N1c1ccc(CCCCc2ccc(Cl)cc2S(=O)(=O)F)c(Cl)c1,3.95% (active),15.9%,14.5%,39.3%,36.6%,15.3%,30.3%,13.1%,–,50.3%,44.2%,25.2%,28.6%,37%,13.3%,–,–,–,–
O=[N+]([O-])c1cccc([As]=[As]c2cccc([N+](=O)[O-])c2)c1 (centres undefined),–,-81.2% (active),-21.7% (active),-89.1% (active),-98.6% (active),-96.1% (active),-98.4% (active),–,-32% (active),-99.2% (active),-100% (active),–,-58.3% (active),-97.7% (active),–,-90.6% (active),–,-39.3% (active),-99.3% (active)
C=CC(O)CN1CC1CC (centres undefined),–,114%,101%,110%,97.8%,–,–,116%,89.9%,112%,–,111%,101%,93.5%,94.2%,96.2%,102%,–,93.6%
Nc1cccc(CC(=O)Nc2ccc(S(=O)(=O)F)cc2)c1,84.8%,95.8%,144%,90%,105%,102%,107%,2.63% (active),96.7%,–,92.4%,102%,92.5%,–,86.7%,43.9%,104%,–,–
CN1CCN(C(=O)COc2ccc(/C=C3\CC4C5CC=C6CC(Cl)CCC6(C)C5CCC4(C)C3=O)cc2)CC1 (centres undefined),61.5%,60.5%,18.3%,73.8%,98%,34.1%,88.2%,49.3%,0.223% (active),70.7%,85.8%,–,71.2%,87.3%,83.9%,90.6%,68.2%,–,–
N#Cc1ncc(/N=C/c2ccc(N(CCCl)CCCl)cc2)s1,–,99.4%,37.6%,–,89%,80.5%,92.8%,56.2%,12.7%,81.9%,78.5%,78.5%,64.2%,66%,–,96.8%,91.2%,–,78.5%
Nc1c(Br)cc2c3c(cccc13)-c1ccccc1-2,–,88.2%,38.3%,–,92.9%,60.1%,–,48.8%,9.02% (active),62.1%,87.7%,64.4%,38.6%,91.8%,38.7%,80.7%,53.1%,–,25%
CC(=O)N1N=C(c2ccccc2)CC1c1sc(N(CCCl)CCCl)nc1Cl (centres undefined),72.2%,99.5%,80%,109%,86.1%,92.6%,–,93.5%,86.4%,101%,89.4%,96.4%,–,92.8%,95%,96.4%,90.9%,–,–
O=[As]c1ccc(C(=O)c2ccc(Oc3ccccc3)cc2)cc1 (centres undefined),-95.4% (active),-89.2% (active),-17.8% (active),-66.2% (active),-97.4% (active),-100% (active),–,-33.1% (active),-23.9% (active),-91.2% (active),-100% (active),-93.9% (active),-47.2% (active),-98.8% (active),–,-93.9% (active),-80.8% (active),-49.2% (active),–
C/C(=C\c1cc(C(F)(F)F)n(-c2ccc(N)cc2)n1)[C@@H]1C[C@@H]2O[C@]2(C)CCC[C@H](C)[C@H](O)[C@@H](C)C(=O)C(C)(C)[C@@H](O)CC(=O)O1,–,-45% (active),6.37% (active),58.1%,21.1%,3.19% (active),–,12.8%,-16.4% (active),44.7%,2.26% (active),-0.038% (active),12.8%,–,7.93% (active),8.18% (active),31.8%,3.83% (active),37.9%

# From PubChem BioAssay (NCI)
